# Shown are actives, neighbours in structure and some others; about 1.6% of the full set was active somewhere.
# STAT3 inh-1 – reduces IL-6 driven STAT3 reporter signal; U3A cells, IL-6 STAT3-luciferase reporter, luminescence; host cell line lacks STAT1; 190,000 tested, 0.89% active; inhibition, % at 5.5 µM;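 active = inhibition above the mean inhibition across all screened compounds plus 3 SD, cut at about 44% in these data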;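 note: 0% = DMSO only wells and 100% = 100 µM nifuroxazide control wells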
# STAT1 inh – reduces IFN-gamma driven STAT1 reporter signal; NIH 3T3 STAT1-luciferase reporter, luminescence; inhibition, % at 5.5 µM; 200,000 tested, 0.35% active; AID 920;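 active = inhibition above a set limit, the mean inhibition across all tested compounds plus 3 SD, cut at about 34% in these data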;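 note: 0% = IFN-gamma with DMSO and 100% = IFN-gamma with 300 µM nifuroxazide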
# Platelet DG rel – platelet dense granule release activity; human platelet-rich plasma, SFLLRN dense granule ATP release, luminescence; inhibition, %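 (compounds screened at 7.5 µM in platelet-rich plasma)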; 300,000 tested, 0.22% active;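 active = mean replicate score, as percent of positive control, at or above 50; inconclusive = mean below 50 but at least one replicate at or above 50; inactive = mean and every replicate below 50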
# PPC-1+TRAIL kill – PPC-1 cancer cell killing with TRAIL present | PPC-1 cells + TRAIL, ATPLite viability luminescence | cell killing (% activity), % at 4 µM or 5 µM | 220,000 tested, 0.41% active | AID 1443;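 active = cell killing above 50% in the first pass at 4 µM, then a duplicate retest at 5 µM averaging 50% or more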;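 note: plate controls were cells with TRAIL plus DMSO for no effect and medium-only wells lacking cells for full effect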
# C8 TRAIL sens – caspase-8 TRAIL sensitization; AID 624354; 360,000 tested, 1% active; inhibition (viability loss, TRAIL sensitization), % at 10 µM; NB7+C8 cells + TRAIL, ATPlite viability luminescence;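 active = compounds causing at least 50% loss of cell viability in the single-dose screen, relative to plate controls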
# STAT3 inh-2 – confirmation of STAT3 signaling inhibitors; shares compounds with STAT3 inh-1; U3A cells, IL-6 STAT3 luciferase reporter, luminescence; cell line lacks STAT1; inhibition, % at 5.7 µM; 1,200 tested, 45% active; AID 1265;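 active = inhibition above the hit cutoff computed for the primary STAT3 screen, cut at about 44% in these data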;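 note: 0% = IL-6 plus DMSO and 100% = IL-6 plus nifuroxazide control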
# NFkB inh STAT3ct – counter-screen for STAT3 inhibitors: NF-kappaB inhibition. shares compounds with STAT3 inh-1. HEK293T NF-kB luciferase reporter, TNF-alpha induced. inhibition, % at 5.7 µM. 1,200 tested, 36% active;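 active = inhibition above the mean of solvent-only control wells plus 3 SD, cutoff set per campaign, cut at about 13% in these data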;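 note: 0% = TNF-alpha with DMSO and 100% = TNF-alpha with MG high control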
# STAT1 inh STAT3c – counter-screen for STAT3 inhibitors: STAT1 inhibition; 1,200 tested, 27% active; shares compounds with STAT3 inh-1; NIH 3T3 STAT1-luciferase reporter, IFN-gamma induced, luminescence; inhibition, % at 5.7 µM;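 active = inhibition above the mean plus 3 SD of solvent-only control wells, limit set per screening run, cut at about 16% in these data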;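 note: 0% = DMSO with IFN-gamma and 100% = nifuroxazide control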
# Active calls of the source: *; ? = inconclusive; . = not tested or not shown.
SMILES,STAT3 inh-1,STAT1 inh,Platelet DG rel,PPC-1+TRAIL kill,C8 TRAIL sens,STAT3 inh-2,NFkB inh STAT3ct,STAT1 inh STAT3c
CC(C)CC(=O)NC(=S)Nc1cccc(NC(=O)c2ccccc2Cl)c1,8.2,-1.9,-5.1,19.7,6.2,.,.,.
Cc1cccc(CS(=O)(=O)c2ncc(Cl)c(C(=O)NCc3ccccc3)n2)c1,.,.,8.1,.,-14.3,.,.,.
Cc1nn2cc(-c3ncc(C(F)(F)F)cc3Cl)cnc2c1Br,47.1*,-31.7,5.8,36.8,12.2,46.9*,10.3,-43.1
Cn1c2c(c(=O)n(C)c1=O)CS(=O)c1ccccc1N2 (centres undefined),.,.,.,.,8.5,.,.,.
CC1C(=O)N(Cc2cn(CC3CCCCC3)nn2)CCS(=O)(=O)N1Cc1ccc(-c2ccc(Cl)cc2)cc1 (centres undefined),.,.,.,.,28.4,.,.,.
Cc1cc2ncc(-c3ncc(C(F)(F)F)cc3Cl)cn2n1,64.5*,28.0,6.7,36.2,57.7*,41.6,5.4,-38.8
Cc1cccc(-c2cc3c(N=O)c4ccccc4c-3n[nH]2)c1,50.4*,-6.1,42.2,40.9,48.7,-5.7,-19.0,-26.3
C(=N\Nc1nn2cnnc2c2ccccc12)/c1ccco1,14.6,-5.5,16.3,35.2,-0.6,.,.,.
COc1ccc(/C=N/NC(=S)Nc2ccccc2[N+](=O)[O-])cc1O,94.5*,-2.5,1.9,25.3,17.8,83.1*,-6.1,-13.1
Cc1nc2ccccc2cc1OCc1ccccc1,69.4*,19.0,4.8,14.7,17.6,50.2*,8.0,3.3
c1csc(CNc2ccc3c(c2)OCCO3)c1,85.5*,15.8,.,-1.4,1.6,-92.9,-7.2,-80.2
O=C(NC1CCCC1)C(c1ccccn1)N(C(=O)c1csnn1)c1ccc(F)cc1 (centres undefined),.,.,9.5,.,0.7,.,.,.
O=C(Nc1cccc2[nH]c([C@H]3C[C@H](O)[C@@H](CO)O3)nc12)NC(c1ccccc1)c1ccccc1,.,.,.,.,0.4,.,.,.
COc1ccc(NC(=O)c2cc3ccccn3n2)cc1,45.7*,-22.6,?,48.4,1.0,19.7,-29.3,-95.8
Cc1ccoc1C(=O)Nc1ccc(CC(=O)O)cc1,57.4*,27.1,17.5,37.6,28.6,50.9*,27.1*,13.7
CC(C)CNC(=O)C1(C)CCCN1C(=O)c1cccnc1Oc1ccccc1 (centres undefined),.,.,.,.,-11.5,.,.,.
Cn1c(=O)oc2cc(S(=O)(=O)N3CCCC(C(=O)Nc4ccccn4)C3)ccc21 (centres undefined),13.0,6.7,24.5,7.3,-7.1,.,.,.
Cc1cc(C)n(-c2ccc(C(=O)Nc3ccc(S(=O)(=O)NCc4ccco4)cc3)cc2)n1,74.6*,11.3,2.0,-1.7,30.7,56.0*,17.2*,19.3*
O=C(Nc1nccs1)c1sc2cc(Cl)ccc2c1Cl,-34.3,-52.2,3.0,27.1,22.0,.,.,.
O=C(c1cc(COc2c(F)cccc2F)on1)N1CCC(c2ccncc2)CC1,52.9*,24.6,8.2,25.4,17.6,59.0*,18.3*,19.5*
O=C(Nc1nc(-c2ccccc2)cs1)c1ccc(N2CCOCC2)c([N+](=O)[O-])c1,71.9*,15.3,9.5,41.5,83.4*,77.2*,22.9*,16.5*
O=C(CC[C@H]1O[C@@H](n2cnc3c(NC(=O)c4ccccc4)ncnc32)[C@H](O)[C@@H]1O)NCC1CCN(Cc2ccccc2)CC1,.,.,.,.,-22.3,.,.,.
Cc1cc(OCC(=O)Nc2ccncc2)cc(C)c1Br,67.7*,1.2,-0.1,3.0,16.7,65.9*,-7.3,-13.6
CCC(=O)c1ccc(OCc2ccc(C(=O)c3ccccc3)cc2)cc1,49.9*,26.7,1.1,12.1,-4.4,42.8,8.5,18.8*
O=c1c2c(nc3cc(-c4ccc(F)cc4)[nH]n13)CCCC2,52.7*,-83.8,3.3,43.4,53.3*,18.9,-26.7,-133.4
SMILES,STAT3 inh-1,STAT1 inh,Platelet DG rel,PPC-1+TRAIL kill,C8 TRAIL sens,STAT3 inh-2,NFkB inh STAT3ct,STAT1 inh STAT3c
CCC(C)NC(=S)Nc1ccc(C(=O)OC)cc1 (centres undefined),55.1*,13.1,5.9,-0.2,30.6,52.7*,10.8,5.7
O=C1OCCC1(c1ccccc1)c1ccccc1,.,.,.,.,6.9,.,.,.
O=C(Cc1ccc(Cl)cc1)Nc1ccncc1,52.4*,23.0,1.8,10.7,8.9,55.5*,16.7*,20.9*
Clc1ccc(CCNc2ncnc3nc[nH]c23)cc1,52.1*,2.7,.,4.7,19.3,35.0,0.7,-13.4
Cc1ccc(N=c2c([N+](=O)[O-])nn(-c3ccc4c(c3)OCCO4)n2O)c(Cl)c1,48.8*,30.4,1.1,4.2,.,-14.8,0.0,-60.7
O=S1(=O)C[C@H](N2CCN(CC3CC3)CC2)[C@@H](COCc2ccccc2)N1,.,.,.,.,5.8,.,.,.
c1cc2c3c(cccc3c1)C(N1CCN(C3=Nc4cccc5cccc3c45)CC1)=N2,1.7,5.7,.,.,.,.,.,.
Cc1ccc(S(=O)(=O)N2CCC(C(=O)N3CCCCCCC3)CC2)cc1C,.,.,.,.,-15.4,.,.,.
Cc1ccc(CC(=O)Nc2ccncc2)cc1,46.3*,28.8,-8.7,14.8,31.3,51.7*,10.7,24.0*
CC(=O)Cn1c(CN2CCCCC2)nc2ccccc2c1=O,-0.9,1.6,2.8,22.7,-2.4,.,.,.
Oc1ccc(Nc2ncnc3c2oc2ccccc23)cc1,.,.,3.7,.,8.8,.,.,.
COc1ccc(CNC(=O)CSc2nnc3c(n2)[nH]c2ccc(OC)cc23)cc1,.,.,7.2,.,-7.0,.,.,.
O=C(c1ccccc1)c1cnc(-c2ccc(Cl)cc2)s1,47.9*,-18.0,2.8,23.4,19.0,21.3,-14.8,-70.0
O=C(/C=C/Nc1ccccc1)c1ccccc1,67.3*,33.1,36.7,23.4,63.9*,35.6,-4.7,-56.6
COc1cc(OC)cc(-c2c(Sc3ccccc3)c3cc(-c4ccc(SC)cc4)ccc3n2C)c1,.,.,.,.,17.5,.,.,.
Cn1c(=O)oc2cc(S(=O)(=O)N3CCCC(C(=O)NC4CCCc5ccccc54)C3)ccc21 (centres undefined),81.3*,11.6,-4.8,13.3,-0.9,75.4*,34.4*,-6.3
CC(=O)c1cn(CC(=O)Nc2cccc(C)c2C)c2ccccc12,49.1*,29.2,-6.2,27.0,36.1,43.7*,15.0*,22.6*
CN(CCCC(=O)Nc1ccncc1)S(=O)(=O)c1ccc(Cl)cc1,46.8*,13.3,7.6,16.8,15.5,38.5,0.2,20.7*
CCCCc1ccc(Nc2ncnc3nc[nH]c23)cc1,51.8*,7.9,-0.4,-0.7,27.6,40.8,-18.2,2.2
CCSc1nnc(NC(=O)c2ccc(Br)s2)s1,17.6,-0.2,-5.7,-4.7,8.3,.,.,.

# Bioassay records as filed in PubChem.
